# Reference: the supplement of paper PMC12669797
# Test system: TOV-21G
# Experiment: cell viability relative to DMSO control (MTS) (fraction of DMSO control); higher = more viable cells / less growth inhibition
# Settings: 10 µM; 48 h
# In short: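 A 367-compound […] library was tested at a final concentration of 10 µM on TOV-21G and ES2 clear cell carcinoma cells (5000 cells per well, 96-well plates, pre-grown 24 h), with control wells receiving vehicle only. Following 48 h of exposure, CellTiter 96 AQueous One Solution was used as the manufacturer directs. This MTS assay gives cell viability as a fraction of the vehicle control.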
row,Structure (SMILES),cell viability
1,COc1cc2nccc(Oc3ccc(NC(=S)NC(=O)c4ccccc4C)cc3)c2cc1OC [PDGF receptor tyrosine kinase inhibitor V],0.525
2,C[C@]1(c2nc3c(C(N)=O)cccc3[nH]2)CCCN1 [ABT-888 (Veliparib)],0.892
3,Cc1cc(C=C2C(=O)C=CC2=O)cc(C)c1O,1.21
4,COc1cc(Nc2ncc3c(n2)-c2ccc(Cl)cc2C(c2c(F)cccc2OC)=NC3)ccc1C(=O)O,0.619
5,CC(C)C(C(=O)O)N1C(=O)C(=Cc2ccc(Br)cc2)SC1=S (centres undefined),1.16
6,CCN(CC)CC(=O)Nc1c(C)cccc1C [Lidocaine],1.4
7,CC(C)C[C@H](NC(=O)[C@H](Cc1ccccc1)NC(=O)c1cnccn1)B(O)O [bortezomib],0.432
8,CC(C)[C@H](CO)Nc1nc(Nc2cccc(Cl)c2)c2ncn(C(C)C)c2n1 [Purvalanol A],0.652
9,CCn1cc(C(=O)O)c(=O)c2ccc(C)nc21 [Nalidixic acid],1.12
10,CS(=O)(=O)CCNCc1ccc(-c2ccc3ncnc(Nc4ccc(OCc5cccc(F)c5)c(Cl)c4)c3c2)o1 [lapatinib],4.68
11,COC(=O)C[C@H](NC(=O)[C@H](C)NC(=O)[C@@H](NC(=O)OCc1ccccc1)C(C)C)C(=O)CF,1.16
12,Cc1c[nH]c(/C=C2\C(=O)Nc3ccccc32)c1CCC(=O)O,1.08
13,CN(C)CC(=O)Nc1ccc2[nH]c(=O)c3ccccc3c2c1,0.882
14,CCCC[C@@H](C)/C=C(C)/C=C(\C)C(=O)NC1=C[C@@](O)(/C=C/C=C/C=C/C(=O)NC2=C(O)CCC2=O)[C@@H]2O[C@@H]2C1=O [Manumycin A],1.61
